Data as given in the supplement of paper PMC8699584.
Where “and” joins values, the source holds several entries; their conditions need not be identical. Equal entries are not always repeated. Structures can show the parent of a compound that is named as a salt. ± gives the standard deviation of the averaged measurements.

The compounds below were run on Mv4-11 (assay: cell viability relative to DMSO control (bortezomib = 0%); higher = less growth inhibition). Settings: 10 nM; 72 h.
Summary of the method: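 FLT3-ITD+ acute myeloid leukemia cells were dispensed onto a library of 679 approved and investigational compounds in 384-well plates, at 1000 cells per well in 50 µL and a single 10 nM dose, for 72 h. The screen was run in duplicate. Cell viability was read by CellTiter-Glo luminescence on an EnVision reader. Values were converted to percentages by per-plate linear regression between DMSO-treated cells (100%) and positive-control-treated cells (0%).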

Compound	cell viability
C[C@@H]1O[C@@H](Oc2c(-c3cc(O)c(O)c(O)c3)oc3cc(O)cc(O)c3c2=O)[C@H](O)[C@H](O)[C@H]1O [Myricetrin]	112 ± 35%
N#CCC(C1CCCC1)n1cc(-c2ncnc3[nH]ccc23)cn1 (stereo not given)	113 ± 13%
COC(=O)[C@]12CCC(C)(C)C[C@H]1[C@H]1C(=O)C=C3[C@@]4(C)C=C(C#N)C(=O)C(C)(C)[C@@H]4CC[C@@]3(C)[C@]1(C)CC2 [Bardoxolone Methyl]	104 ± 1.1%
Cc1c(CN2CCN(S(C)(=O)=O)CC2)sc2c(N3CCOCC3)nc(-c3cnc(N)nc3)nc12	107 ± 9.6%
CC(=O)Nc1nc(C)c(-c2ccc(Cl)c(S(=O)(=O)NCCO)c2)s1	97.8 ± 21%
CN1CCN(c2ccc(Nc3cc(-c4cccc(-n5ccc6cc(C7CC7)cc(F)c6c5=O)c4CO)cn(C)c3=O)nc2)CC1	107 ± 8.8%
O=c1c(O)c(-c2cc(O)c(O)c(O)c2)oc2cc(O)cc(O)c12 [Myricetin]	114 ± 17%
O=C(Nc1ccccc1C(=O)NC1CCCCNC1=O)c1cc2ccccc2s1 (stereo not given)	103 ± 1.5%
COc1ccc(C2CC(=O)c3c(O)cc(OC4OC(COC5OC(C)C(O)C(O)C5O)C(O)C(O)C4O)cc3O2)cc1OC (stereo not given) [Methyl hesperidin]	117 ± 20%
CNC(=O)c1ccccc1Oc1nc(Nc2cc(OC)c(OC)c(OC)c2)ncc1Br	107 ± 11%
O=C(Nc1nc2ccc(NC(=O)C34CC5CC(CC(C5)C3)C4)cc2s1)c1ccccc1	101 ± 8.4%
Cc1ccc(NC(=O)c2ccc(CN3CCN(C)CC3)cc2)cc1Nc1nc(-c2cccnc2)cs1 [Masitinib (AB1010)]	116 ± 26%
c1cc(-c2cnn3cc(-c4ccc(N5CCNCC5)cc4)cnc23)c2cccnc2c1	103 ± 1.1%
c1cc(-c2cnn3cc(-c4ccc(OCCN5CCCCC5)cc4)cnc23)ccn1 [Dorsomorphin dihydrochloride]	65.7 ± 3.6%
N#CCC(=O)NN [Cyanoacetohydrazide]	109 ± 22%
CNC(=O)c1cccc(-c2ccc3c(N4CCOC[C@@H]4C)nc(N4CCOC[C@@H]4C)nc3n2)c1	98.5 ± 20%
N[C@@H]1CCCN(c2c(/C=C3\SC(=O)NC3=O)cccc2-c2ccccc2)C1	125 ± 9.2%
C=CC(=O)Nc1cc2c(Nc3ccc(F)c(Cl)c3)ncnc2cc1OCCCN1CCOCC1 [Canertinib (hydrochloride)]	103 ± 7.2%
COc1cc2ncnc(Nc3ccc(O)cc3)c2cc1OC	102 ± 7.1%
COc1ccc2cc1Oc1ccc(cc1)C[C@H]1c3cc(c(OC)cc3CCN1C)Oc1c(O)c(OC)cc3c1[C@H](C2)N(C)CC3 [(+)-Fangchinoline]	114 ± 1.3%

Compound	cell viability
N#Cc1ccc2[nH]c(O)c(-c3ccc(CN4CCOCC4)cn3)c2c1	106 ± 5.3%
Nc1cc(C(F)(F)F)c(-c2cc(N3CCOCC3)nc(N3CCOCC3)n2)cn1 [BKM120 (NVP-BKM120, Buparlisib)]	99.8 ± 2.8%
COc1ccc([C@@H]2OC[C@H]3[C@@H]2CO[C@@H]3c2ccc(O[C@@H]3O[C@H](CO)[C@@H](O)[C@H](O)[C@H]3O)c(OC)c2)cc1OC [Forsythin]	102 ± 6.1%
CCS(=O)(=O)N1CC(CC#N)(n2cc(-c3ncnc4[nH]ccc34)cn2)C1	105 ± 8.7%
C=CC(=O)Nc1cccc(Nc2nc(Nc3ccc(N4CCN(C(C)=O)CC4)cc3OC)ncc2C(F)(F)F)c1 [Rociletinib (CO-1686, AVL-301)]	110 ± 1.6%
N=C(N)NC(=N)NCCc1ccccc1 [Phenformin hydrochloride]	107 ± 19%
O=C(c1ccc(F)c(F)c1Nc1ccc(I)cc1F)N1CC(O)([C@@H]2CCCCN2)C1 [Cobimetinib]	103.3 ± 0.5%
CC1(C)CNc2cc(NC(=O)c3cccnc3NCc3ccncc3)ccc21 [Motesanib (AMG-706)]	107 ± 5.2%
COc1cc(Nc2c(C#N)cnc3cc(OCCCN4CCN(C)CC4)c(OC)cc23)c(Cl)cc1Cl [Bosutinib]	90.8 ± 17%
Cn1cc(C2=C(c3ccc(Cl)cc3Cl)C(=O)NC2=O)c2ccccc21	106% and 108%
CN(C)Cc1cccc(N=C(c2ccccc2)c2c(O)[nH]c3cc(C(=O)N(C)C)ccc23)c1	111 ± 12%
COc1cc(OC)c(/C=C/S(=O)(=O)Cc2ccc(OC)c(OP(=O)(O)O)c2)c(OC)c1 [Briciclib]	106 ± 11%
CCn1c(N)c(C(=O)NC)c(=O)c2ccc(C#CC(C)(O)COC)nc21 (stereo not given)	115 ± 8.3%
CC[C@@H]1C(=O)N(C)c2cnc(Nc3ccc(C(=O)NC4CCN(C)CC4)cc3OC)nc2N1C1CCCC1	96.8 ± 16%
Cn1cc(/C=C2\C(=O)Nc3cccnc32)c2ccccc21	107 ± 3.6%
CN1CCN(c2nc(C3=C(c4c[nH]c5ccccc45)C(=O)NC3=O)c3ccccc3n2)CC1 [Sotrastaurin]	109 ± 11%
Cc1ccc(CNc2ncnc3ccc(-c4ccc(CO)o4)cc23)o1	107 ± 12%
Cc1c(CN2CCN(C(=O)[C@H](C)O)CC2)sc2c(N3CCOCC3)nc(-c3cnc(N)nc3)nc12 [Apitolisib (GDC-0980, RG7422)]	104 ± 14%
CCOC(=O)c1cnc2ccc(-c3cncc(NS(=O)(=O)c4ccccc4)c3)cn12	103 ± 14%
COc1cc2nccc(Oc3ccc(NC(=O)C4(C(=O)Nc5ccc(F)cc5)CC4)cc3)c2cc1OC [XL184(Cabozantinib malate)]	42 ± 6.5%
